Screens from PubChem.
In the library only some 13% were active in any assay of this set; here they are far more common.
HCMV antiviral = qHTS Assay for inhibitors of the human cytomegalovirus (HCMV); HFF cells, HCMV-luciferase reporter, 72 h; stronger effect = lower value; activity change, negative = inhibition, % at 57.5 µM; 4.5% of 410,000 active; in the data active = activity change below about -60%; inconclusive = no clear call, values can overlap the other calls; inactive = above about -39%
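Steps: HFFs plated, 16 h 37C; compounds added; HCMV-luciferase added to MOI 1 PFU/cell; 72 h 37C; OneGlo reagent, 5 min room temperature; luminescence read, normalized to controls.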
Pf growth 96h = Primary qHTS for delayed death inhibitors of the malarial parasite plastid, 96 hour incubation; 6.9% of 320,000 active; P. falciparum luciferase reporter growth, 96 h; Potency, µM (top dose mostly 28.7 µM), inactives show at the highest dose activity change, negative = inhibition, most hits filed as inhibitors; also: potency is read from the fitted curve at half-maximal effect
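P. falciparum expressing integrated firefly luciferase grown in erythrocytes (2% hematocrit, 0.05% parasitemia final) with compounds for 96 hours at 37 C, 5% CO2. Growth inhibition read as loss of luminescence after adding luciferase detection reagent.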
HCV inh = qHTS Assay for Inhibitors of Hepatitis C Virus (HCV). Potency, µM (series often up to 41.8 µM), for the others: top-dose activity change, negative = inhibition, actives largely listed as inhibitors. AID 651820, 2012. Huh7.5.1 HCVcc-Cre infection, luciferase reporter, 44 h. 3.4% of 340,000 active; also: potency is read from the fitted curve at half-maximal effect
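Infectious HCVcc-Cre (~0.5 moi) was added to cells just after compound, with cells seeded 4 h earlier at 1,000 per well. Luciferase activity after 44 h culture reported infection; substrate was incubated 15 min at room temperature before reading.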
Pf growth 48h = Primary qHTS for delayed death inhibitors of the malarial parasite plastid, 48 hour incubation | P. falciparum luciferase growth in erythrocytes, 48 h | Potency, µM (highest dose often 28.7 µM), for the others: top-dose activity change, negative = inhibition, actives largely listed as inhibitors | 5.9% of 310,000 active | AID 504832, 2011; also: potency is read from the fitted curve at half-maximal effect
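Here the parasites carry a stable luciferase gene and grow inside erythrocytes in Albumax-based RPMI medium with compound for one erythrocytic cycle. Activity is scored as loss of luminescent signal.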
* marks the source's active call; other numbers are inactive results; [ ] = dose if it differs, or a comment. Unless noted, calls follow the shape of the dose curve; as a rule, active = well fitted inhibition curve with a large enough effect; inconclusive = small, poorly fitted or top-dose-only effect, or another doubt; inactive = no such curve, though single readings can be large or run the other way. % is scaled to controls: 0 for no effect and ±100 for the full control effect.

Cc1cccc(Cn2c(=O)n(CC3CCC(C(=O)NC(C)C)CC3)c(=O)c3sccc32)c1 (stereo unspecified) was read as HCMV antiviral -14.
Screening CCc1ccc(-c2nn(CC(=O)NCc3ccccc3)c3c2cnc2ccc(C)cc23)cc1 returned HCMV antiviral 4.
Screening CCOc1cccc(=O)c2c(C)n(Cc3ccco3)c(C)c12 returned HCMV antiviral -26, Pf growth 96h inconclusive, HCV inh inconclusive and Pf growth 48h 9.3µM*.
CC(Oc1cccc(Cl)c1)C(=O)Nc1cc(S(=O)(=O)N2CCOCC2)ccc1N1CCCCC1 (stereo unspecified) was read as HCMV antiviral -36, Pf growth 96h inconclusive, HCV inh 22µM* and Pf growth 48h 8.3µM*.
`COc1ccc(OC)c(-n2c(=S)[nH]c3cc(C(=O)N(C)Cc4ccccc4)ccc3c2=O)c1` gave HCMV antiviral -8, Pf growth 96h 9.3µM*, HCV inh -26% and Pf growth 48h inconclusive.
`Fc1ccc(C(c2nnnn2C2CCCC2)N2CCN(Cc3ccccc3)CC2)cc1` (stereo unspecified) gave HCMV antiviral -9, HCV inh 30% and Pf growth 48h 9.3µM*.
`O=C(CSc1nc2ccccc2c(=O)n1-c1ccc(F)cc1)Nc1ccc(Cl)c(S(=O)(=O)N2CCOCC2)c1` gave HCMV antiviral -34, Pf growth 96h 5.9µM*, HCV inh -4% and Pf growth 48h 9.3µM*.
Screening CCn1c(SCC(=O)N2CCCC2)nnc1-c1ccc(S(=O)(=O)N2CCCCCC2)cc1 returned HCMV antiviral 1, Pf growth 96h inconclusive, HCV inh -5% and Pf growth 48h 9.3µM*.
`COC(=O)c1c(C)nc2c(c(SC)nn2-c2ccccc2)c1N` gave HCMV antiviral -19, HCV inh 11µM* and Pf growth 48h inconclusive.
For C[C@H](c1ccccc1)N1C[C@@H](COCc2ccccc2)Oc2cccc(F)c2S1(=O)=O the results were HCMV antiviral -39.
For CC(C)C[C@@H](C(=O)NC1CCN(Cc2ccccc2)CC1)N1C(=O)N2CCc3c([nH]c4ccccc34)[C@@]2(C)C1=O the results were HCMV antiviral 7, Pf growth 96h inconclusive, HCV inh inconclusive and Pf growth 48h inconclusive.
For CC(C)C(NC(=O)CCNC(=O)c1ccc(C(C)(C)C)cc1)c1nc2ccccc2[nH]1 (stereo unspecified) the results were HCMV antiviral 1, Pf growth 96h inconclusive, HCV inh 6% and Pf growth 48h 8.3µM*.
`CCCCNC(=O)CSc1nc(-c2ccc(OC)cc2)cc(C(F)(F)F)n1` gave HCMV antiviral -10.
Screening O=c1oc2ccccc2cc1-c1cn2cc(Cc3ccccc3F)sc2n1 returned HCMV antiviral 97.
For Cc1cc(Nc2cccc(Br)c2)c2ccccc2n1 the results were HCMV antiviral -71* and HCV inh 7.1µM*.
Screening CN(C(=O)c1ccncc1)C1CCCN(Cc2ccccc2F)C1 (stereo unspecified) returned HCMV antiviral 1, Pf growth 96h inconclusive, HCV inh -1% and Pf growth 48h 91%.
CC(=O)OC1C(OC(C)=O)C2C(C)CC3OC(=O)C(C)C3CC2(C)C1OC(C)=O (stereo unspecified) was read as HCMV antiviral -33.
COc1cc(OC)c(NC2=CC(=O)C(=O)c3ccccc32)cc1Cl was read as HCMV antiviral -82*, Pf growth 96h 53%, HCV inh 5µM* and Pf growth 48h 0.33µM*.
For O=C(O)c1ccc(Cl)c(S(=O)(=O)NCc2ccco2)c1 the results were HCMV antiviral -18, Pf growth 96h 1%, HCV inh 22% and Pf growth 48h 7%.
For O=C(NC(=S)Nc1ccc(CN2CCOCC2)cc1)c1cc2ccccc2o1 the results were HCMV antiviral -70*, Pf growth 96h -7%[5.75 µM], HCV inh -9% and Pf growth 48h 14%.
`O=C(Nc1cccc(Cl)c1)N(CCCN1CCOCC1)Cc1ccccc1F` gave HCMV antiviral -6, Pf growth 96h 2.1µM*, HCV inh -24% and Pf growth 48h -26%.
Cc1ccc(OC(=O)c2ccc(S(=O)(=O)N(C)C)cc2)c(-n2nc3ccccc3n2)c1 was read as HCMV antiviral 5, Pf growth 96h 440%, HCV inh -11% and Pf growth 48h 285%.
`Cc1ccccc1NC(=O)c1c(NC(=O)C(F)(F)F)sc2c1CCCCC2` gave HCMV antiviral -102*.
`COc1ccc(NC(=O)CCN2CCN(c3ccc(F)cc3)CC2)cc1` gave HCMV antiviral -76*, Pf growth 96h 45%, HCV inh -4% and Pf growth 48h -13%.
`O=C(CCn1c(=O)c2sccc2n(CC(=O)Nc2ccccc2)c1=O)NCc1ccccc1Cl` gave HCMV antiviral -28.
CSc1cccc(N2C(=O)N(CC(=O)NCc3ccccc3Cl)c3ccccc3S2(=O)=O)c1 was read as HCMV antiviral -23.
`Cc1ccc(CNC(=O)C2CCCCN2S(=O)(=O)c2ccc(F)cc2)cc1` (stereo unspecified) gave HCMV antiviral -4.
For COc1ccc(N2CC(NC(=O)/C=C\c3ccc(OC)c(OC)c3)CC2=O)cc1 (stereo unspecified) the results were HCMV antiviral 26.
`COc1cccc(/C=C2\SC(=S)N(CCCC(=O)N(CCO)c3ccccc3)C2=O)c1` gave HCMV antiviral -97*, Pf growth 96h 1.9µM*, HCV inh inconclusive and Pf growth 48h 12µM*.
`COc1ccc(Cl)cc1S(=O)(=O)N1CCCC(C(=O)NCc2ccccc2)C1` (stereo unspecified) gave HCMV antiviral 11, Pf growth 96h -12%, HCV inh -16% and Pf growth 48h -16%.
For COc1cc(C(F)(F)F)c(C(=O)N(C)Cc2cc(Cl)cc(Cl)c2)cn1 the results were HCMV antiviral 22, Pf growth 96h 2%, HCV inh -9% and Pf growth 48h inconclusive.
For Cc1ccc(NCc2ccccc2-c2nnc(-c3ccccc3Cl)o2)c(C)c1 the results were HCMV antiviral 4.
Screening C=C1CCC(O)C/C1=C/C=C1\CCC[C@]2(C)[C@@H]([C@H](C)/C=C/[C@H](C)C(C)C)CC[C@@H]12 (stereo partly specified) returned Pf growth 96h inconclusive and Pf growth 48h -18%.
COC(=O)C(CC(C)C)N(Cc1ccc(Br)cc1)S(=O)(=O)CCl (stereo unspecified) was read as HCMV antiviral -1.
For O=C(CSc1nnc(CNc2ccc(F)cc2)n1CC1CCCO1)N1CCOCC1 (stereo unspecified) the results were HCMV antiviral -98*, Pf growth 96h 1%, HCV inh 14% and Pf growth 48h 6%.
`C(=N\Nc1nncc2ccccc12)/c1ccccn1` gave HCMV antiviral -98*, Pf growth 96h inconclusive, HCV inh 3.2µM* and Pf growth 48h 0.83µM*.
`Cc1nn(C)c2c1c(-c1ccccc1)cc(=O)n2CC(=O)NC(C)(C)C` gave HCMV antiviral -3.
`COc1ccc(-c2cn3nc(N4CCC(C(=O)Nc5ccccc5OC)CC4)sc3n2)cc1` gave HCMV antiviral 0.
Screening CCOc1cc(/C=C2\N=C(SC(C)C(N)=O)N(c3ccc(OC(F)F)cc3)C2=O)ccc1O (stereo unspecified) returned HCMV antiviral -62*, Pf growth 96h 1.2µM*, HCV inh inconclusive and Pf growth 48h 47%.
